In PubChem BioAssay (NCI):
The panel holds about 79,000 compounds, 15% with a hit somewhere; the sample as a whole holds those more often. Unmarked numbers belong to inactive results. Active and inactive are the calls of the source. Cut-off read from the data, not from the text of the source: active = growth inhibition above about 70%; inactive = the rest.

What was measured:
[1] = NCI Yeast Anticancer Drug Screen. Data for the rad52 strain (AID 147);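 note: 0% = growth of vehicle-treated control cultures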; conditions: S. cerevisiae rad52 mutant growth inhibition, hits give high values
Outline: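 Genetically altered yeast (DNA damage repair defect) treated with compound; inhibition calculated relative to vehicle.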

[2] = NCI Yeast Anticancer Drug Screen. Data for the wt1 strain (AID 149);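 note: 0% = growth of vehicle-treated wt1 cultures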; conditions: S. cerevisiae wt1 strain (SPY 50644) growth inhibition, hits give high values
Outline: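 Each compound is tested on wt1 yeast and the loss of growth versus vehicle gives the inhibition value.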

[3] = NCI Yeast Anticancer Drug Screen. Data for the rad50EPP+ strain (AID 151);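 note: 0% = growth of vehicle-treated control cultures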; conditions: S. cerevisiae rad50 mutant strain, hits give high values
Outline: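 Strain rad50EPP+; compound exposure; % growth inhibition vs vehicle.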

[4] = NCI Yeast Anticancer Drug Screen. Data for the mgt1 strain (AID 153); conditions: S. cerevisiae mgt1 mutant growth inhibition, hits give high values
Outline: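 Read-out: yeast growth inhibition vs vehicle control. Strain mgt1, drawn from a panel altered in DNA damage repair or cell cycle control.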

[5] = NCI Yeast Anticancer Drug Screen. Data for the rad50 strain (AID 155);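 note: 0% = growth of vehicle-only cultures of the same strain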; conditions: S. cerevisiae rad50 strain growth inhibition, hits give high values
Outline: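 Vehicle-treated cultures provide the reference for the growth inhibition reported for compound-exposed, repair-deficient yeast.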

[6] = NCI Yeast Anticancer Drug Screen. Data for the mec2-1 strain (AID 157); conditions: S. cerevisiae mec2-1 strain, hits give high values
Outline: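 Cells of the genetically defined mec2-1 yeast strain are incubated with test compound. Inhibition of growth is calculated against vehicle-treated controls.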

[7] = NCI Yeast Anticancer Drug Screen. Data for the rad14 strain (AID 159);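 note: 0% = growth of vehicle-treated control cultures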; conditions: S. cerevisiae rad14 strain growth inhibition, hits give high values
Outline: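 Inhibition of growth is reported for a repair-deficient yeast mutant following compound treatment, calculated relative to cultures that received vehicle.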

[8] = NCI Yeast Anticancer Drug Screen. Data for the sgs1 mgt1 strain (AID 161);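 note: 0% = growth of cultures given vehicle only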; conditions: S. cerevisiae sgs1 mgt1 strain, hits give high values
Outline: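 Test agents were incubated with a DNA-repair-mutant yeast strain. Growth was then read and compared against vehicle-treated controls.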

[9] = NCI Yeast Anticancer Drug Screen. Data for the CLN2oe strain (AID 163);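 note: 0% = growth of vehicle-only control cultures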; conditions: S. cerevisiae CLN2oe strain, hits give high values
Outline: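 Strain altered in cell-cycle control, incubated with compound; growth compared to solvent-treated controls.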

[10] = NCI Yeast Anticancer Drug Screen. Data for the cln2 rad14 strain (AID 165);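 note: 0% = growth equal to vehicle treated cultures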; conditions: S. cerevisiae cln2 rad14 strain, hits give high values
Outline: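 The screen exposed genetically defined yeast (cln2 rad14) to test compounds and scored growth inhibition relative to vehicle-treated controls.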

[11] = NCI Yeast Anticancer Drug Screen. Data for the bub3 strain (AID 167); conditions: S. cerevisiae bub3 mutant strain, hits give high values
Outline: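 Mutant yeast screening strain plus compound; vehicle-treated cultures serve as the 0% inhibition reference.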

[12] = NCI Yeast Anticancer Drug Screen. Data for the wt2 strain (AID 169); conditions: S. cerevisiae wt2 strain growth inhibition, hits give high values
Outline: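 Steps: yeast strain treated with compound; growth recorded; inhibition calculated relative to cultures given vehicle alone.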

[13] = NCI Yeast Anticancer Drug Screen. Data for the mlh1 strain (AID 171);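 note: 0% = growth of vehicle-treated control cultures of the same strain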; conditions: S. cerevisiae mlh1 strain growth inhibition, hits give high values
Outline: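 Yeast screen: mutant strain plus compound, growth scored against vehicle control wells.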

[14] = NCI Yeast Anticancer Drug Screen. Data for the sgs1 strain (AID 173);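 note: 0% = growth of vehicle-only control cultures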; conditions: S. cerevisiae sgs1 mutant, hits give high values
Outline: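 Inhibition of yeast growth served as the measure. The mutant strain was treated with each compound, and growth was normalised to cultures receiving vehicle alone.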

[15] = NCI Yeast Anticancer Drug Screen. Data for the mlh1 rad18 strain (AID 175); conditions: S. cerevisiae mlh1 rad18 strain growth inhibition, hits give high values
Outline: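 Compound-treated yeast growth, normalised to vehicle controls. Strain bears defined DNA repair mutations.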

[16] = NCI Yeast Anticancer Drug Screen. Data for the rad18 strain (AID 177); conditions: S. cerevisiae rad18 mutant growth inhibition, hits give high values
Outline: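 Inhibition values reflect reduced yeast growth compared with vehicle-treated controls, using a strain engineered with a DNA damage repair defect.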

[17] = at 5.0 µM (retest, dose inferred, filed as 0.5)
[18] = at 50.0 µM (retest, dose inferred, filed as 5.0)

CN(N=O)C(=O)Nc1ccc(C(=O)O)cc1
growth inhibition ([1]; at 1.2 µM): 1% | growth inhibition ([1]; at 3.7 µM): 3% | growth inhibition ([1]; at 11.0 µM): 8% | growth inhibition ([1]; at 33.0 µM): 29% | growth inhibition ([1]; at 100.0 µM): 62% | growth inhibition ([2]; at 1.2 µM): -2% | growth inhibition ([2]; at 3.7 µM): -3% | growth inhibition ([2]; at 11.0 µM): -2% | growth inhibition ([2]; at 33.0 µM): -2% | growth inhibition ([2]; at 100.0 µM): 2% | growth inhibition ([3]; at 1.2 µM): -1% | growth inhibition ([3]; at 3.7 µM): 0% | growth inhibition ([3]; at 11.0 µM): 3% | growth inhibition ([3]; at 33.0 µM): 12% | growth inhibition ([3]; at 100.0 µM): 31% | growth inhibition ([4]; at 1.2 µM): 0% | growth inhibition ([4]; at 3.7 µM): 3% | growth inhibition ([4]; at 11.0 µM): 15% | growth inhibition ([4]; at 33.0 µM): 28% | growth inhibition ([4]; at 100.0 µM): 36% | growth inhibition ([5]; at 1.2 µM): 2% | growth inhibition ([5]; at 3.7 µM): 11% | growth inhibition [5, 17]: 12% | growth inhibition ([5]; at 11.0 µM): 19% | growth inhibition ([5]; at 33.0 µM): 44% | growth inhibition [5, 18]: 68% | growth inhibition ([5]; at 50.0 µM): 65.3% | growth inhibition ([5]; at 100.0 µM): 77% (active) | growth inhibition ([6]; at 1.2 µM): -10% | growth inhibition ([6]; at 3.7 µM): 1% | growth inhibition [6, 17]: -8% | growth inhibition ([6]; at 11.0 µM): -6% | growth inhibition ([6]; at 33.0 µM): -7% | growth inhibition [6, 18]: 37% | growth inhibition ([6]; at 50.0 µM): 7.8% | growth inhibition ([6]; at 100.0 µM): 19% | growth inhibition ([7]; at 1.2 µM): -4% | growth inhibition ([7]; at 3.7 µM): 6% | growth inhibition ([7]; at 11.0 µM): -1% | growth inhibition ([7]; at 33.0 µM): 2% | growth inhibition ([7]; at 100.0 µM): 8% | growth inhibition [8, 17]: 43% | growth inhibition [8, 18]: 80% (active) | growth inhibition ([8]; at 50.0 µM): 62.6% | growth inhibition ([9]; at 1.2 µM): -4% | growth inhibition ([9]; at 3.7 µM): -3% | growth inhibition ([9]; at 11.0 µM): -6% | growth inhibition ([9]; at 33.0 µM): -9% | growth inhibition ([9]; at 100.0 µM): -1% | growth inhibition [10, 17]: -45% | growth inhibition [10, 18]: -4% | growth inhibition ([10]; at 50.0 µM): 2.05% | growth inhibition ([11]; at 1.2 µM): -14% | growth inhibition ([11]; at 3.7 µM): -8% | growth inhibition [11, 17]: -16% | growth inhibition ([11]; at 11.0 µM): -5% | growth inhibition ([11]; at 33.0 µM): -9% | growth inhibition [11, 18]: 6% | growth inhibition ([11]; at 50.0 µM): -14.2% | growth inhibition ([11]; at 100.0 µM): -8% | growth inhibition ([12]; at 1.2 µM): -3% | growth inhibition ([12]; at 3.7 µM): -2% | growth inhibition ([12]; at 11.0 µM): -1% | growth inhibition ([12]; at 33.0 µM): 0% | growth inhibition ([12]; at 100.0 µM): 6% | growth inhibition ([13]; at 1.2 µM): -6% | growth inhibition ([13]; at 3.7 µM): 1% | growth inhibition ([13]; at 11.0 µM): -1% | growth inhibition ([13]; at 33.0 µM): -21% | growth inhibition ([13]; at 100.0 µM): -12% | growth inhibition ([14]; at 1.2 µM): 2% | growth inhibition ([14]; at 3.7 µM): 8% | growth inhibition ([14]; at 11.0 µM): 20% | growth inhibition ([14]; at 33.0 µM): 35% | growth inhibition ([14]; at 100.0 µM): 55% | growth inhibition [15, 17]: 16% | growth inhibition [15, 18]: 51% | growth inhibition ([15]; at 50.0 µM): 32.9% | growth inhibition ([16]; at 1.2 µM): 18% | growth inhibition ([16]; at 3.7 µM): 47% | growth inhibition ([16]; at 11.0 µM): 81% (active) | growth inhibition ([16]; at 33.0 µM): 90% (active) | growth inhibition ([16]; at 100.0 µM): 93% (active)
